Reference: PubChem BioAssay (Tox21)
Results filed as inconclusive are left out. Active and inactive are the calls of the source. Unless noted, calls come from the whole dose curve; as a rule, active = well fitted curve in the direction sought with a large enough effect in the repeat runs; inconclusive = weak or mixed curves; inactive = no such curve, though single readings can be large; an effect the other way counts as inactive or inconclusive.

Tests used:
[1] = qHTS assay for small molecule agonists of the p53 signaling pathway (AID 651631; calls by dose curve; note: nearly all actives have a fitted effect of over 15% in size; note: potency is the fitted concentration of half-maximal effect)
Outline: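 Fluorescence intensity from cleaved LiveBLAzer B/G substrate (2 h, room temperature) served as the signal. Beforehand, HCT-116 reporter cells bearing p53 response elements were treated 16 h at 37 °C with DMSO-dissolved compounds.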

[2] = qHTS assay for small molecules that induce genotoxicity in human embryonic kidney cells expressing luciferase-tagged ATAD5 (AID 651632); note: nearly all actives have a fitted effect of over 15% in size
Outline: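 Cells were seeded at 2,000 per well, dosed with compound, and incubated 16 hr at 37C in 5% CO2. Luciferase activity was then quantified after a 30 min room-temperature incubation with Amplite.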

[3] = qHTS assay for small molecule agonists of the p53 signaling pathway - cell viability (AID 651633; calls by dose curve;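 note: p53RE-bla HCT reporter cells with a stable beta-lactamase p53 reporter; series mostly up to about 83 µM; nearly all actives have a fitted effect of over 30% in size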)
Outline: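 p53RE-bla cells were treated with compound for 16 hours at 37 C. Cytotoxicity was then measured as CellTiter-Glo luminescence after 30 min at room temperature.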

[4] = qHTS assay for small molecules that induce genotoxicity in human embryonic kidney cells expressing luciferase-tagged ATAD5 - cell viability (AID 651634; calls by dose curve; note: nearly all actives have a fitted effect of over 25% in size; note: potency is the fitted concentration of half-maximal effect)
Outline: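 Cells (HEK293T, luciferase-tagged ATAD5) are seeded at 2,000 per well, dosed with compound or DMSO vehicle, and incubated 15.5 hr at 37C and 5% CO2. CellTiter-Fluor is added for 30 min before fluorescence is measured.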

[5] = qHTS assay for small molecule disruptors of the mitochondrial membrane potential - cell viability (AID 720634; calls by dose curve;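 note: human HepG2 liver cancer cells; series mostly up to about 83 µM; nearly all actives have a fitted effect of over 20% in size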)
Outline: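 Cytotoxicity was measured by ATP quantitation in HepG2 wells that had first been treated with compound for 1 hr and stained with m-MPI dye; CellTiter-Glo incubation was 30 min at room temperature.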

[6] = qHTS assay for small molecule disruptors of the mitochondrial membrane potential (AID 720635); note: potency is the fitted concentration of half-maximal effect
Outline: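 HepG2 cells exposed to compound 1 hr at 37C, then Mito-MPS dye 30 min. Ratio read of aggregate (540/590 nm) versus monomer (490/535 nm) fluorescence.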

[7] = qHTS assay to test for compound auto fluorescence at 590 nm (red) in HepG2 cells (AID 720674)
Outline: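 Fluorescence at 590 nm emission following 540 nm excitation was recorded from HepG2 wells one hour after compound transfer, with DMSO-only wells as vehicle and Rose Bengal sodium equivalency as the scale.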

[8] = qHTS assay to test for compound auto fluorescence at 535 nm (green) in HepG2 cells (AID 720675)
[9] = qHTS assay to test for compound auto fluorescence at 460 nm (blue) in HEK293 cells (AID 720678)
Outline: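 HEK293 cells (2,000 per well, medium with 10% dialyzed FBS) attached for 4-5 hr at 37C, then received compound and stood overnight at 37C, 5% CO2. Blue fluorescence was read at Ex/Em 405/460 nm and expressed relative to triamterene.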

[10] = qHTS assay to test for compound auto fluorescence at 590 nm (red) in HEK293 cells (AID 720679)
Outline: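 HEK293 cells (2,000/well, medium with 10% dialyzed FBS) attached for 4-5 hr at 37C, received 23 nL compound and were incubated overnight at 37C, 5% CO2. Red fluorescence was then read at 540/590nm Ex/Em, referenced to Rose Bengal sodium.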

[11] = qHTS assay to test for compound auto fluorescence at 535 nm (green) in HEK293 cells (AID 720680)
[12] = qHTS assay to test for compound auto fluorescence at 460 nm (blue) in HEK293 cell free culture (AID 720681)
Outline: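 Compounds were added to cell-free DMEM with 10% FBS and fluorescence read directly. The blue channel used 405 nm excitation and 460 nm emission, with triamterene as the reference fluorophore.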

[13] = qHTS assay to test for compound auto fluorescence at 535 nm (green) in HEK293 cell free culture (AID 720682)
Outline: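 Intrinsic compound fluorescence is measured in culture medium containing 10% FBS, with excitation at 485 nm and detection at 535 nm, referenced to fluorescein.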

[14] = qHTS assay to test for compound auto fluorescence at 590 nm (red) in HEK293 cell free culture (AID 720683)
Outline: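 Cell-free wells of DMEM with 10% FBS received compound, and intrinsic fluorescence was read at excitation/emission 540/590 nm. Values expressed as equivalence to Rose Bengal sodium.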

[15] = qHTS assay to test for compound auto fluorescence at 590 nm (red) in HepG2 cell free culture (AID 720684)
Outline: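 Rose Bengal sodium served as the reference for red signal. Test compounds were dispensed into serum-containing MEM (10% FBS) without cells, and plates were read at 540/590 nm.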

[16] = qHTS assay to test for compound auto fluorescence at 460 nm (blue) in HepG2 cell free culture (AID 720685)
Outline: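 Cell-free plates of MEM plus 10% FBS received 23 nL compound or DMSO vehicle; blue-channel (405/460 nm) intensity scored against triamterene as reference fluorophore.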

[17] = qHTS assay to test for compound auto fluorescence at 535 nm (green) in HepG2 cell free culture (AID 720686)
[18] = qHTS assay to test for compound auto fluorescence at 460 nm (blue) in HepG2 cells (AID 720687)
Outline: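 HepG2 cells in MEM with 10% FBS, attached overnight at 37 C, were exposed to compound or DMSO for 1 hr at 37 C, 5% CO2. Blue fluorescence was read at 405/460 nm, with triamterene as reference fluorophore.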

[19] = target: Glucocorticoid receptor (Homo sapiens) (UniProt P04150); assay: qHTS assay to identify small molecule agonists of the glucocorticoid receptor (GR) signaling pathway (AID 720691; active = well fitted activation curve with a large enough effect in the signal ratio in the repeat runs, not every such curve was filed as active; the % refers to the signal ratio; note: potency is the fitted concentration of half-maximal effect)
Chain of Glucocorticoid receptor (Homo sapiens) (P04150 whole entry, looked up): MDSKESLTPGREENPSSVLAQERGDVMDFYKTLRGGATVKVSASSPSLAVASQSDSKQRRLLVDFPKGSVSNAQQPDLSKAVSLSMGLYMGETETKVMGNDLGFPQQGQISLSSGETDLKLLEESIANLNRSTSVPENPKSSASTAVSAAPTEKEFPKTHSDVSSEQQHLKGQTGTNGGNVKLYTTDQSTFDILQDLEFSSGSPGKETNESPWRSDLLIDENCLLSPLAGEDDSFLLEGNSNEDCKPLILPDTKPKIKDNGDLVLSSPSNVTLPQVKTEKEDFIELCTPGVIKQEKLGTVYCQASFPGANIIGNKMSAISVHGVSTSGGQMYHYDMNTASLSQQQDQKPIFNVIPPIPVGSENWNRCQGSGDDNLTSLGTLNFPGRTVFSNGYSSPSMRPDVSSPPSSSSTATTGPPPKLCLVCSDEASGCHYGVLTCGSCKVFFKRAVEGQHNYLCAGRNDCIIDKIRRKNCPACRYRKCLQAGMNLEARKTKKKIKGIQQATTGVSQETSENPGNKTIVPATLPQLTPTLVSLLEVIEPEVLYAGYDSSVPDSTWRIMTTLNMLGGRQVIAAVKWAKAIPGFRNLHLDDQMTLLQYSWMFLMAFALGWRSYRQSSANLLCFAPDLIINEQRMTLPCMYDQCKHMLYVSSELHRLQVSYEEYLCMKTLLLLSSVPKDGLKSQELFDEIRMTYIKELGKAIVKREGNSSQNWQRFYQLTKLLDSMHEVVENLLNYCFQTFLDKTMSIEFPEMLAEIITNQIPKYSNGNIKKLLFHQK
Outline: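 Steps: seed GR-bla HeLa cells, incubate 4 h at 37 C/5% CO2; pin-transfer DMSO-dissolved compounds; incubate 18 h at 37 C; add LiveBLAzer B/G FRET substrate; after 2 h at room temperature, measure fluorescence.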

[20] = target: Glucocorticoid receptor (Homo sapiens) (UniProt P04150); assay: qHTS assay to identify small molecule antagonists of the glucocorticoid receptor (GR) signaling pathway (AID 720692; active = well fitted inhibition curve with a large enough effect in the signal ratio in the repeat runs, not every such curve was filed as active; the % refers to the signal ratio)
Outline: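 Antagonism was scored as loss of dexamethasone-driven (5 nM final) reporter signal in HeLa cells bearing a glucocorticoid response element–beta-lactamase construct, after 18 h compound exposure at 37 C and 2 h FRET substrate loading.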
% is set by controls: 0 for no effect and ±100 for the full control effect.

O=NN(CCCl)C(=O)NCCCl
inactive: Potency [2] | Potency [3] | Potency [4] | outcome [5] | Potency [6] | outcome [7] | outcome [8] | Potency [9] | outcome [10] | outcome [11] | Potency [12] | outcome [13] | outcome [14] | outcome [15] | Potency [16] | outcome [17] | Potency [18] | Potency [19]
active: Potency [1] 1.19 µM

O=C1c2ccccc2C(=O)c2c(O)ccc(O)c21
inactive: Potency [1] | Potency [2] | Potency [3] | outcome [5] | outcome [7] | outcome [8] | Potency [9] | Potency [12] | outcome [13] | outcome [15] | Potency [16] | Potency [18] | Potency [19]
active: Potency [4] 54.5 µM | Potency [6] 3.06 µM

COC(=O)c1sccc1S(N)(=O)=O
inactive: Potency [1] | Potency [2] | Potency [3] | Potency [4] | outcome [5] | Potency [6] | outcome [7] | outcome [8] | Potency [9] | Potency [12] | outcome [13] | outcome [14] | outcome [15] | Potency [16] | outcome [17] | Potency [18] | Potency [19]

Nc1nc(-c2ccc([N+](=O)[O-])cc2)cs1
inactive: Potency [1] | Potency [2] | Potency [3] | Potency [4] | outcome [5] | outcome [7] | outcome [8] | Potency [9] | outcome [10] | outcome [11] | Potency [12] | outcome [13] | outcome [14] | outcome [15] | Potency [16] | outcome [17] | Potency [18] | Potency [19] | Potency [20]
active: Potency [6] 3.1 µM

Nc1ccc(S(=O)(=O)NCc2ccccc2)cc1
inactive: Potency [1] | Potency [2] | Potency [3] | Potency [4] | outcome [5] | Potency [6] | outcome [7] | outcome [8] | Potency [9] | outcome [10] | outcome [11] | Potency [12] | outcome [13] | outcome [14] | outcome [15] | Potency [16] | Potency [18] | Potency [19]

COC(=O)CC(C(C)=O)C(=O)OC (stereo not given)
inactive: Potency [1] | Potency [2] | Potency [3] | Potency [4] | outcome [5] | Potency [6] | outcome [7] | outcome [8] | Potency [9] | outcome [10] | outcome [11] | outcome [13] | outcome [14] | outcome [15] | Potency [16] | Potency [18] | Potency [19] | Potency [20]

CC12CC3CC(C)(C1)CC(N)(C3)C2
inactive: Potency [1] | Potency [2] | Potency [3] | Potency [4] | outcome [5] | Potency [6] | outcome [7] | outcome [8] | Potency [9] | outcome [10] | outcome [11] | Potency [12] | outcome [13] | outcome [14] | outcome [15] | Potency [16] | outcome [17] | Potency [18] | Potency [19] | Potency [20]

CC1=C2[C@@H]([C@H](C)CC[C@H]2/C=C(\C)C(=O)O)[C@H](O)C1
inactive: Potency [1] | Potency [2] | Potency [3] | Potency [4] | outcome [5] | Potency [6] | outcome [7] | outcome [8] | Potency [9] | outcome [10] | outcome [11] | Potency [12] | outcome [13] | outcome [14] | outcome [15] | Potency [16] | outcome [17] | Potency [18] | Potency [19] | Potency [20]

O=c1[nH]c2cc(C(F)(F)F)c(N3CCOCC3)cc2n(CP(=O)(O)O)c1=O
inactive: Potency [1] | Potency [2] | Potency [3] | Potency [4] | outcome [5] | Potency [6] | outcome [7] | outcome [8] | Potency [9] | outcome [10] | outcome [11] | Potency [12] | outcome [13] | outcome [14] | outcome [15] | Potency [16] | outcome [17] | Potency [18] | Potency [19]

CCN(CC)C(=O)N1CCN(C)CC1
active: Potency [19] 10.2 µM
inactive: Potency [1] | Potency [2] | Potency [3] | Potency [4] | outcome [5] | Potency [6] | fluorescence, relative to Rose Bengal [7] 0.12% [at 18.6 µM] | fluorescence, % of fluorescein control [8] -0.0715% [at 18.6 µM] | fluorescence, % of fluorescent control [10] 0.0039% [at 18.6 µM] | fluorescence, % of fluorescein [11] -0.0466% [at 18.6 µM] | fluorescence, % of fluorescent control [12] 0.0671% [at 18.6 µM] | activity change [13] -0.0353% [at 18.6 µM] | fluorescence, % of fluorescent control [14] 0.461% [at 18.6 µM] | fluorescence, % of Rose Bengal [15] 0.0189% [at 18.6 µM] | fluorescence, % of fluorescent control [16] -0.0488% [at 18.6 µM] | fluorescence, % of fluorescein control [17] -0.0623% [at 18.6 µM] | fluorescence, % of fluorescent control [18] 0.0195% [at 18.6 µM]

C=CC(=O)NC(C)C
inactive: Potency [1] | Potency [2] | Potency [3] | Potency [4] | outcome [5] | Potency [6] | outcome [7] | outcome [8] | Potency [9] | outcome [10] | Potency [12] | outcome [13] | outcome [14] | outcome [15] | Potency [16] | outcome [17] | Potency [18] | Potency [19] | Potency [20]

c1ccc2sc(SSc3nc4ccccc4s3)nc2c1
inactive: Potency [1] | Potency [2] | Potency [3] | Potency [4] | outcome [5] | Potency [6] | outcome [7] | outcome [8] | Potency [9] | outcome [10] | outcome [11] | Potency [12] | outcome [13] | outcome [14] | outcome [15] | Potency [16] | outcome [17] | Potency [18] | Potency [19]

CC(C)N=C=NC(C)C
inactive: Potency [1] | Potency [2] | Potency [3] | Potency [4] | outcome [5] | Potency [6] | outcome [7] | outcome [8] | Potency [9] | Potency [12] | outcome [13] | outcome [14] | outcome [15] | Potency [16] | outcome [17] | Potency [18] | Potency [19]

CC(O)Cn1cnc2c1c(=O)n(C)c(=O)n2C (stereo not given)
inactive: Potency [1] | Potency [2] | Potency [3] | Potency [4] | outcome [5] | Potency [6] | fluorescence, relative to Rose Bengal [7] -0.388% [at 18.6 µM] | fluorescence, % of fluorescein control [8] 0.0515% [at 18.6 µM] | fluorescence, % of fluorescent control [10] 0.0437% [at 18.6 µM] | fluorescence, % of fluorescein [11] -0.0718% [at 18.6 µM] | fluorescence, % of fluorescent control [12] -0.136% [at 18.6 µM] | activity change [13] -0.0176% [at 18.6 µM] | fluorescence, % of Rose Bengal [15] -0.131% [at 18.6 µM] | fluorescence, % of fluorescent control [16] -0.0952% [at 18.6 µM] | fluorescence, % of fluorescein control [17] -0.0191% [at 18.6 µM] | fluorescence, % of fluorescent control [18] 0.0234% [at 18.6 µM]

CCCCCCOC(=O)CCCCC
inactive: Potency [1] | Potency [2] | Potency [3] | Potency [4] | outcome [5] | Potency [6] | outcome [7] | outcome [8] | Potency [9] | outcome [11] | Potency [12] | outcome [13] | outcome [15] | Potency [18] | Potency [19]
